# Legend:
# Settings in all cases: concentration: 1 μM, replicates: in singlicate; n = 1
# [1] = test system: SGK2
# [2] = test system: SGK3
# [3] = test system: SGK
# [4] = test system: SIK2
# [5] = test system: SIK
# [6] = test system: SLK
# [7] = test system: T1, SNARK
# T1 construct: gene NUAK2
# [8] = test system: SNRK
# [9] = test system: SRC
# [10] = test system: SRMS
# [11] = test system: SRPK1
# [12] = test system: SRPK2
# [13] = test system: SRPK3
# [14] = test system: STK16
# [15] = test system: STK33
# [16] = test system: STK35
# [17] = test system: STK36
# [18] = test system: STK39
# [19] = test system: SYK
# [20] = test system: SgK110
# 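Note: KINOMEscan kinase panel screen.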
Compound,%Inh [1] [%],%Inh [2] [%],%Inh [3] [%],%Inh [4] [%],%Inh [5] [%],%Inh [6] [%],%Inh [7] [%],%Inh [8] [%],%Inh [9] [%],%Inh [10] [%],%Inh [11] [%],%Inh [12] [%],%Inh [13] [%],%Inh [14] [%],%Inh [15] [%],%Inh [16] [%],%Inh [17] [%],%Inh [18] [%],%Inh [19] [%],%Inh [20] [%]
Nc1ncnc2c1ncn2-c1ccc(Cl)cc1 [AH2635],0,0,0,0,3,20,0,0,0,0,0,13,0,3,0,0,0,0,31,0
Cc1nc(N(C)[C@H]2CN(C(=O)CC#N)CC[C@H]2C)c2cc[nH]c2n1,7,0,25,0,6,1,1,0,11,2,26,0,1,0,0,0,0,0,0,0
COC(=O)c1c(-c2ccccc2)c2cc(Br)ccc2c(=O)n1Cc1ccc(NC(=O)CCC(=O)O)cc1,18,0,6,0,6,1,0,0,25,0,0,10,20,15,0,0,8,14,0,0
COc1ccc(-c2cc3c(C)nc(N)nc3n([C@H]3CC[C@H](O)CC3)c2=O)cn1,0,0,0,0,0,0,0,0,0,0,21,0,0,0,0,0,0,0,0,0
O=C(Nc1n[nH]c2cc(-c3ccccc3F)ccc12)C1CC1 [SB-733371],11,12,5,5,0,1,1,0,0,14,10,0,38,0,0,11,0,2,17,0
Cn1c(=O)c(F)c(Nc2ccc(I)cc2F)c2c(=O)n(OC[C@H](O)CO)cnc21,3,0,0,0,4,0,0,0,11,0,15,13,7,14,0,0,9,32,20,0
Nc1n[nH]c2nnc(-c3ccccc3)c(-c3ccccc3)c12 [GW554060],0,1,24,0,0,24,0,0,0,0,0,0,9,25,0,0,0,35,0,0
COc1cc(Nc2nccc(N3CCC(NC(=O)C4COc5ccccc5O4)C3)n2)cc(OC)c1OC (centres unmarked) [GSK1379761],0,0,17,0,0,17,23,0,53,11,65,70,0,70,4,13,40,0,44,0
O=C(Nc1n[nH]c2nc(-c3ccccc3)c(Cl)cc12)C1CC1 [SB-734909],5,12,9,27,0,15,0,33,0,0,0,27,15,1,0,32,6,0,0,23
Nc1nc(-c2ccccc2F)c(-c2ccnc3ccccc23)s1 [GW560459],1,5,15,0,0,4,8,0,0,0,25,0,0,7,0,0,0,1,32,0
CCS(=O)c1ccc(-c2coc3ccc(-c4nnc(C)o4)cc23)cc1 (centres unmarked),13,23,7,5,13,0,30,0,0,0,0,0,5,22,0,0,2,28,13,5
FC(F)(F)c1ccc(-c2ncn(CCCN3CCOCC3)c2-c2ccncc2)cc1 [SB-217780],25,0,5,0,0,0,0,18,0,0,0,6,6,9,0,0,10,19,0,0
COc1ccc(Nc2nccc(N3CCC(NS(=O)(=O)c4ccc(NC(C)=O)cc4)C3)n2)cc1 (centres unmarked) [GSK1379729],14,0,10,18,2,18,2,9,6,0,35,0,63,19,10,14,3,2,35,4
CN1C(=O)C(Nc2cc(Cl)c(O)c(Cl)c2)=C(c2ccc(Cl)cc2)C1=O [SB-404321],0,0,0,0,0,0,0,0,0,0,0,0,96.2,0,0,0,19,0,0,0
Nc1n[nH]c2ncc(-c3ccccc3)cc12 [SB-517081],2,9,7,12,2,0,0,0,0,8,0,12,12,22,0,0,0,0,8,0
COc1cc2nccc(Nc3cccc(Oc4ccccc4)c3)c2cc1OC.Cl [GW284543],0,0,37,0,0,21,0,0,7,55,65,0,0,0,0,0,0,1,37,0

Compound,%Inh [1] [%],%Inh [2] [%],%Inh [3] [%],%Inh [4] [%],%Inh [5] [%],%Inh [6] [%],%Inh [7] [%],%Inh [8] [%],%Inh [9] [%],%Inh [10] [%],%Inh [11] [%],%Inh [12] [%],%Inh [13] [%],%Inh [14] [%],%Inh [15] [%],%Inh [16] [%],%Inh [17] [%],%Inh [18] [%],%Inh [19] [%],%Inh [20] [%]
CC(C)(C)c1ccc(C(=O)Nc2cn3cc(-c4ccccc4)ccc3n2)cc1,0,0,0,66,0,9,0,0,0,0,0,3,0,0,3,47,8,0,0,0
COc1cc2nccc(Nc3ccc(OCc4ccc(NC(C)=O)cc4)cc3)c2cc1OC.Cl [GW440135],0,0,2,4,0,3,0,0,14,20,42,12,23,2,15,3,29,3,6,21
COc1cc2ncn(-c3cc(OCc4ccncc4Br)c(C(N)=O)s3)c2cc1OC [GW854278],3,16,4,6,26,95.9,0,0,0,0,44,0,28,14,6,0,1,0,20,0
CCS(=O)(=O)c1ccc(OC)c(Nc2ncc(-c3ccc(F)cc3)o2)c1.Cl [GW591947],2,0,0,0,2,6,0,0,0,0,30,0,0,1,12,0,0,11,48,0
Cc1ccccc1COc1cc(-n2cnc3cc(Cl)ccc32)sc1C(N)=O [GW813349],6,1,0,0,4,73,4,3,0,0,10,34,10,0,30,0,30,0,9,0
CCC(=O)c1c(-c2ccccc2)c2cc(Cl)ccc2c(=O)n1Cc1cc(C(=O)NC2CC2)n(C)n1,5,10,2,55,1,0,0,0,0,0,0,19,0,6,0,51,0,13,0,11
Cc1ccc(Oc2ccc(Nc3ncnc4cc[nH]c34)cc2C)cn1,5,5,12,0,21,10,6,32,16,22,0,0,0,27,0,0,13,15,11,0
COc1cc(Nc2ccnc3ccc(C(F)(F)F)cc23)cc(OC)c1OC [GW577382],0,0,10,25,31,24,0,0,36,0,0,0,0,0,15,0,0,16,37,0
Cc1cc(Nc2nc(-c3cccc(C)n3)nc3ccccc23)ccn1 [GW872411],0,0,0,23,0,0,0,0,0,13,0,0,13,0,0,3,0,0,0,0
COc1cc(Nc2nccc(N3CCC(NC(=O)C(C)c4ccc(Cl)cc4)C3)n2)cc(OC)c1OC (centres unmarked) [GSK1379757],0,0,0,0,1,1,19,0,13,0,26,3,52,39,0,0,0,0,20,0
COc1cccc(-n2cnc3c(N)ncnc32)c1 [SKF-97416],8,0,44,0,0,2,5,20,13,22,2,6,0,16,12,0,0,29,4,0
Cc1cccc(-c2cc(-c3c[nH]nc3-c3ccccn3)ccn2)c1 [GW679395],6,0,0,0,0,0,0,0,53,0,3,0,0,21,0,0,64,30,16,64
COc1ccc(-c2coc3ccc(-c4nnc(SCc5cccc(C#N)c5)o4)cc23)cc1,0,21,0,0,17,18,30,18,3,0,0,0,0,20,0,26,8,0,14,10
O=c1cc(N2CCOCC2)nc2n(Cc3ccc(F)c(Cl)c3)ccn12 [GSK2297099],0,19,0,0,0,0,20,0,0,0,0,0,0,24,0,0,0,0,7,8
CCC(=O)c1c(-c2ccccc2)c2cc(Cl)ccc2c(=O)n1Cc1cc(S(C)(=O)=O)n(CC(F)F)n1,0,0,0,2,0,0,10,0,7,0,0,2,0,0,0,0,0,0,0,31

# — article PMC5540273 (PLoS ONE, 2017)
